# Reference: ChEMBL document CHEMBL4888484, “Replenishing the malaria drug discovery pipeline: Screening and hit evaluation of the MMV Hit Generation Library 1 (HGL1) against asexual blood stage Plasmodium falciparum ,using a nano luciferase reporter read-out” (2022)
# Hit rate of the full screen: of about 4,800 compounds, about 410 (8.5%) showed an effect of 50% or more. What follows is part of a selection rich in strong results, with near analogues and random picks from the rest.
# Tested on: Plasmodium falciparum
# Assay: Confirmatory screen in NF54 pLDH assay, in single point, at 2uM, 72h
# Assay type: functional, Erythrocyte
# Conditions: timepoint 72 hour
row,SMILES,% Inhibition
1,CC(C)(C)NC(=O)c1ncc(Br)cc1Br,5%
2,Clc1cccc(N2CCN(Cc3ccc(OC4CCNCC4)cc3)CC2)c1,14%
3,Fc1ccccc1N1CCN(c2c3c(nc4nc(Cc5ccc(Cl)cc5)nn24)CCCC3)CC1,7%
4,CON(C)C[C@H](O)Cn1cc(Nc2ncnc3cc(F)ccc23)cn1,5%
5,Cn1ncn(CC(=O)c2cccc(Cl)c2Cl)c1=O,-14%
6,C[C@H](NC(=O)c1cc(-c2ccc(F)cc2)ns1)c1ccccn1,9%
7,CCOC(=O)c1cn(CC)c2cc(NC3CCCCC3)c(F)cc2c1=O,69%
8,Cc1ccc(CNC2CCN(C)CC2)c(OCc2ccco2)c1,3%
9,NC(=O)c1cc(Cl)c(Cl)c(Cl)c1,-22%
10,COC1(C)CN(c2cnc(C#N)cn2)C1,2%
11,O=C1CN(C(=O)C2CC2c2ccccc2C(F)(F)F)CCN1 (stereo not given),-4%
12,COc1ccc(CCNc2nc(-c3ccc(OC)cc3F)c3c(N)n(-c4ccc(Cl)cc4)nc3n2)cc1,40%
13,COc1ccc2c(c1)CCN2S(=O)(=O)c1ccc2c(c1)OCCO2,-4%
14,O=C(O[C@@H](c1ccccc1)N1C(=O)C(C(F)(F)F)(C(F)(F)F)c2ccccc21)C(C(F)(F)F)C(F)(F)F,12%
15,CCn1nccc1CN(C)C(=O)c1cc(S(=O)(=O)N(C)C)c(Cl)cc1Cl,-10%
16,Cc1nn(C)c(N)c1C(=O)N(C1CCC1)C1CCC1,-16%
17,Cn1cc(Cl)c(C(=O)Nc2cccc(S(=O)(=O)N3CCOCC3)c2)n1,13%
18,O=C(Nc1ccc(Cl)c(Cl)c1)Nc1ccc(Cl)cc1NC(=O)Nc1ccc(Cl)c(Cl)c1,65%
19,COc1ccc(-c2nn(-c3ccccc3)c(O)c2C(c2ccc(C(=O)O)cc2)c2c(-c3ccc(OC)cc3)nn(-c3ccccc3)c2O)cc1,4%
20,Cc1cc(N2CCn3c(nc4ccccc43)C2)ccc1NC(=O)C1CCCCC1,14%
21,Oc1ccccc1CCN[C@H]1CCc2ccc(F)cc21,95%
22,Cn1cc(CCCNc2ccc(F)cn2)cn1,9%

row,SMILES,% Inhibition
1,Cc1ccc(Nc2ccc(N3CCNCC3)nn2)nc1,58%
2,Cc1ccc(CN(C)C2CCCCC2)o1,-12%
3,Cc1ccc(C2C(C(=O)N3CCC(C)CC3)CCC(=O)N2C)cc1 (stereo not given),-1%
4,Cc1[nH]c2ccnn2c(=O)c1CC(=O)N1CC[C@H](C)c2cccc(O)c21,2%
5,O=C(Nc1nncs1)c1cccc(C(=O)Nc2nncs2)n1,64%
6,C[C@@H]1CN(C(=O)NCCc2ccc(C(F)(F)F)cn2)C[C@H](C)O1,6%
7,N#Cc1ccc(O)c(NC(=O)c2snc(O)c2Cl)c1,-3%
8,COc1cccc2c(N3CC[C@]4(CNC(=O)C4)C3)nccc12,2%
9,Clc1ccc(-c2noc(CN(Cc3cccs3)Cc3cccs3)n2)cc1,6%
10,O=S(=O)(Nc1ccc2nncn2c1)c1c(F)cccc1Cl,-18%
11,CC(C)c1ccc(Oc2cnn(-c3cccc(Cl)c3)c(=O)c2Nc2cccc(C(=O)NC3CC3)c2)cc1,54%
12,O=C(Nc1cc(NC(=O)c2ccc(F)cc2)cc(Oc2cccnc2)c1)c1ccc(F)cc1,5%
13,Cc1nn(C)c(C)c1CCCN[C@@H](C)c1cccc(O)c1,4%
14,O=c1[nH]nc2c(N3CC[C@H](NCc4ccc(F)cc4)C3)nccn12,11%
15,Cc1ccccc1C(=O)Cc1ncc[nH]1,53%
16,O=C(NCC1CCCCC1)c1cn[nH]c1-c1ccccc1,6%
17,O=C(CN1C(=O)COc2cc(Br)ccc21)Nc1cccc2ccccc12,9%
18,O=C(CC(F)(F)F)NCc1ccccn1,-21%
19,Oc1cc(-c2ccc(F)cc2)nn1-c1nc2ccccc2[nH]1,-11%
20,C[C@@H](C(=O)Nc1ncc[nH]1)c1ccc2c(c1)[nH]c1ccc(Cl)cc12,16%
21,Cc1cc(N2C[C@H]3CC[C@@H](C2)[C@H]3N(C)C)nc(Nc2cccc(O)c2)n1,86%
22,Cc1sc(NC(N)=O)nc1Cc1ccccc1,10%

row,SMILES,% Inhibition
1,COc1ccc(-c2noc(CCn3c(=O)[nH]c4cc5c(cc4c3=O)OCO5)n2)c(OC)c1,6%
2,Cc1cc[n+]2c(-c3ccccc3)cc(-c3ccccc3)nc2c1,50%
3,CN(C)C(=O)NCC1(NC(=O)N(C)C)CCC1,5%
4,O=C(CN1C[C@@H](c2ccccc2)Oc2ccccc2C1=O)Nc1ccccc1,-14%
5,CC(CC1OCC(C[N+]2(Cc3ccccc3)CCCCC2)O1)CC(C)(C)C (stereo not given),56%
6,CC(C)n1nccc1NC(=O)c1c[nH]c2ccc(F)cc2c1=O,-4%
7,Cc1c(F)cccc1NC(=O)N1CCN(C2=CC3=N[C@@H](C)CN3C=N2)CC1,54%
8,Cc1noc(C)c1NC(=O)CCS(=O)(=O)c1ccc2ccccc2c1,4%
9,CCCOC(=O)c1cc(NC(=O)c2ccc3ccccc3c2)ccc1N1CCOCC1,-11%
10,CC(C)[C@@H]1CCc2ccccc2N1Cc1nc(N)nc(N(C)C)n1,6%
11,Cc1cc(CNC(=O)c2csc(=O)[nH]2)n(C)n1,12%
12,Cc1ccc(-n2nc(C)cc2NC(=O)CN2CCCN(c3ccc(C(F)(F)F)cn3)CC2)cc1,9%
13,Cc1cnn(CCCNC(=O)c2ccc3[nH]c4c(c3c2)CCCC4)c1,5%
14,Cc1ccc(Nc2c(-c3cc4ccccc4cc3O)nc3ncccn23)cc1,6%
15,CCN1CCC2CCC(C1)N2C(=O)Nc1ccc(OC2CCC2)c(F)c1 (stereo not given),-18%
16,CC1CN(C(=O)C(C(C)C)N2CC(C)OC(C)C2)CCO1 (stereo not given),-12%
17,Cc1ccc(S(=O)(=O)Nc2cc3nc4ccccc4nc3n2CCc2ccccc2)cc1,97%
18,O=C(C[C@H]1CCC(=O)N(Cc2ccccc2)CC1)NC1CCN(Cc2ccccc2)CC1,6%
19,CN1C(=O)[C@H](O)N(c2cccc3ccccc23)C1=O,9%
20,NC(=O)c1ccc(C(F)(F)F)n(C[C@H](O)c2cc(Cl)ccc2Cl)c1=O,60%
21,CC1CCN(C(=O)NCC2CCC(F)(F)CC2)CC1n1ccnc1 (stereo not given),12%
